Measurements from PubChem BioAssay (EPA / NIEHS).
Records with an inconclusive call do not appear. The source made the active and inactive calls. How the source made its calls: active means hit-call score of the fitted dose curve at least 0.9, where 1 is the maximum; inconclusive means response in the unintended direction; inactive means score below 0.9.

These compounds were tested against guinea pig Serotonin, 5-Hydroxytryptamine Receptor 4 (5HT4), HTR4 (gene 100135548) (UniProt O70528) (assay: NVS_GPCR_g5HT4: NovaScreen (NVS) G Protein-Coupled Receptor Assay for guinea pig Serotonin, 5-Hydroxytryptamine Receptor 4 (5HT4) (AID 2283294)).
Experimental: NVS_GPCR_g5HT4 is a biochemical, single-readout assay that uses extracted gene-proteins from Guinea pig striatal membranes in a tissue-based cell-free assay. Measurements were taken 1 hour after chemical dosing in a 48-well plate.NVS_GPCR_g5HT4 is one of one assay component(s) measured or calculated from the NVS_GPCR_g5HT4 assay. It is designed to make measurements of radioligand binding, a form of binding reporter, as detected with scintillation counting signals by Filter-based radiodetection technology.Data from the assay component NVS_GPCR_g5HT4 was analyzed into 1 assay endpoint. This assay endpoint, NVS_GPCR_g5HT4, was analyzed in the positive analysis fitting direction relative to DMSO as the negative control and baseline of activity. Using a type of binding reporter, loss-of-signal activity can be used to understand changes in the binding as they relate to the gene Htr4. Furthermore, this assay endpoint can be referred to as a primary readout, because the performed assay has only produced 1 assay endpoint. To generalize the intended target to other relatable targets, this assay endpoint is annotated to the gpcr intended target family, where the subfamily is rhodopsin-like receptor.
Binding assays used specific radioligands (tritiated, iodinated) with non-radioactive competitive displacement ligands in agonist or antagonist protocols (as indicated) and various reference compounds and inhibitors to titrate specific binding to receptors and transporters. Most enzyme assays (CYPs, kinases, phosphatases, proteases, HDACs) used recombinant protein and specific substrates (fluorescence mostly, some colorimetric and radioactive) and inhibitors, followed by a biochemical separation of substrate and product. All assays for the biochemical HTS were initially run in duplicate at a single concentration (10 uM for CYP450 assays and 25 uM for all others). […] Each assay was run with positive and negative controls, and concurrent controls on every plate. The follow-up (secondary) screen tested active chemical-pairs in concentration series, as well as a few additional assays not tested in the primary screen, some selected negative inactives, and several cases re-run in the concentration series for confirmatory purposes.

Chain of guinea pig Serotonin, 5-Hydroxytryptamine Receptor 4 (5HT4), HTR4 (gene 100135548) (O70528 whole entry, looked up): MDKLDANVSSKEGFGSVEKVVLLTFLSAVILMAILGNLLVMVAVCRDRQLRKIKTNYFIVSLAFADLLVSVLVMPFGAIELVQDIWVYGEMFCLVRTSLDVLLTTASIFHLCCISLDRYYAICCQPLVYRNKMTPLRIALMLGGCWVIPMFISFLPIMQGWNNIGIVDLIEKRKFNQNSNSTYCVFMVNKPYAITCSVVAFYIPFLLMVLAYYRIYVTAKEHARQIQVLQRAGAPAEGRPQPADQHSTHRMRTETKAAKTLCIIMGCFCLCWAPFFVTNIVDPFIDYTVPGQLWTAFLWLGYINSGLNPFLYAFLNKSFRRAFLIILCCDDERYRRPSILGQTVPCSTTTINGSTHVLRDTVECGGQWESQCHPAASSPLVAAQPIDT

Structure (SMILES)	outcome	AC50
C[C@@H](Oc1ccc(CNC(=O)c2cccnc2Oc2ccc3c(c2)OCO3)c(F)c1)C(=O)O	inactive	
CC(C)C(=O)Nc1ccc([N+](=O)[O-])c(C(F)(F)F)c1		6.71 µM (active)
COc1cc(C(C)C)c2c(c1)S(=O)(=O)N(COc1cc(=O)n3cccc(OCCN4CCCCC4)c3n1)C2=O		1.38 µM (active)
CCCCCCCCCC	inactive	
CCCCOC(=O)c1ccccc1	inactive	
C=CCc1cc(S(=O)(=O)c2ccc(O)c(CC=C)c2)ccc1O		10 µM (active)
CCN(CC)C(=S)SSC(=S)N(CC)CC		19 µM (active)
O=S(=O)(O)c1ccc(N=Nc2c(O)ccc3cc(S(=O)(=O)O)ccc23)cc1		35.6 µM (active)
Cc1ccc(S(=O)(=O)NC(=O)NN2CCCCCC2)cc1	inactive	
Cc1nccn1-c1ccc(Sc2cccc(C3(C(N)=O)CCOCC3)c2)cc1	inactive	
O=C(O)c1cccc(C[C@@H]2COc3ccc(OCc4nc5cc(F)ccc5s4)cc3[C@@H]2O)c1	inactive	
c1ccc(C(O[C@@H]2CCCN(CCc3ccc4c(c3)OCO4)C2)c2ccccc2)cc1		3.4 µM (active)
